From PubChem BioAssay
Records with an inconclusive call do not appear. Active and inactive are the calls of the source.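 The calls were made as follows, unless noted: active = viability at or below 30% in both replicate assays; inconclusive = viability at or below 30% in just one of the two assays; inactive = the rest.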

Experiments:
[1] = Her2 expression decrease, cell viability multiplex – SKBR3 breast tumor cells, AlphaScreen, ATP viability, primary screen (AID 461;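 active = Her2 level under about 52% in both replicate screens, with viability over 70% of control, limit read from the data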;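 as to Her2 level: lower value means less Her2 protein in the cells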;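 as to viability: percent of carrier control wells set as 100% viability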); settings: SKBR3 Her2 protein level, 18-24 h, measured here: SKBR3 viability, ATP luminescence, at 10 µM
[2] = target: Receptor tyrosine-protein kinase erbB-2 (Homo sapiens) (UniProt P04626); test: as above; settings: 18-24 h, at 10 µM, stronger effect = lower value
Sequence of Receptor tyrosine-protein kinase erbB-2 (Homo sapiens) (P04626 whole entry, looked up): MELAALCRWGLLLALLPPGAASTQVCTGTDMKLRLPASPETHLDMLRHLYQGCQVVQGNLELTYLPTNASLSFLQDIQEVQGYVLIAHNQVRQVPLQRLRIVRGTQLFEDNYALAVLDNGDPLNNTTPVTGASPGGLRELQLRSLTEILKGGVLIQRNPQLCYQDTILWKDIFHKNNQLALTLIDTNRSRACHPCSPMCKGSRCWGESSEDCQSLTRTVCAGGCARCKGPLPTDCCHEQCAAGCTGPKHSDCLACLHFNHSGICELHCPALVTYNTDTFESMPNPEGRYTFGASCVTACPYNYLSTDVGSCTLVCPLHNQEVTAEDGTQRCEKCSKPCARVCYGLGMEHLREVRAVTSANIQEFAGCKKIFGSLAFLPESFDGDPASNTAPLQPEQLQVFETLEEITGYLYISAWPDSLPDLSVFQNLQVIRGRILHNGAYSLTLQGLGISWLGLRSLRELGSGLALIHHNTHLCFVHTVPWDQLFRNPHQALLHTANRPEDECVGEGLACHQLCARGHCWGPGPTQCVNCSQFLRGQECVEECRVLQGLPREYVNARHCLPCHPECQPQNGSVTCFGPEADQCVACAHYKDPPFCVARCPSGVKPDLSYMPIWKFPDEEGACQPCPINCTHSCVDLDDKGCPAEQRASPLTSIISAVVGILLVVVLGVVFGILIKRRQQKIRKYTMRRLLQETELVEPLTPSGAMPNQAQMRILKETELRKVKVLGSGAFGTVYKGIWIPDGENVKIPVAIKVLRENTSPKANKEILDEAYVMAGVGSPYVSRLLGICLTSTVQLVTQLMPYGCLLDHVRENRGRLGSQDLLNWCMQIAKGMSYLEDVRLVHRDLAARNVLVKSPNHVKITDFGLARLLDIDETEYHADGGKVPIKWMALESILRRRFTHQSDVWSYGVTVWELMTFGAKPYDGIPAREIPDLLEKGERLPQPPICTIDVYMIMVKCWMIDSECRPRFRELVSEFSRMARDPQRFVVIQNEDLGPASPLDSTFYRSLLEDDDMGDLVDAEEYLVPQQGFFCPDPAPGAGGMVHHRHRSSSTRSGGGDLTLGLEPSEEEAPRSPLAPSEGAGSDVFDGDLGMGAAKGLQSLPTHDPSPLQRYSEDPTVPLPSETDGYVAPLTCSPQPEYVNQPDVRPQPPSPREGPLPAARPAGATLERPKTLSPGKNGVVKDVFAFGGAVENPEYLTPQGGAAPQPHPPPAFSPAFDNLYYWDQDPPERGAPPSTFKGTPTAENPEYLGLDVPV

[3] = reduced viability of SK-BR-3 breast cancer cells – cell-based, 24 h, human, pilot screen (AID 572;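 active = viability at or below 10% of carrier control in both of two separate runs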;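 also: compound exposure lasted between 18 and 24 h rather than exactly 24 h; 100% = carrier-treated control wells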); settings: SK-BR-3 viability, CellTiter-Glo luminescence, at 10 µM, stronger effect = lower value
[4] = HUVEC growth inhibition – cell-based, human, primary screen (AID 575); settings: HUVEC proliferation, CellTiter-Glo luminescence, 72 h; at 10 µM; stronger effect = lower value;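 also: 100% = median of untreated cell wells with 0.1% DMSO on each plate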
[5] = H69AR cell proliferation blockers – human, duplicate replicates, primary screen (AID 580;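 active = viability at or under a set limit in both replicates, limit being median viability minus 3 SD, cut at about 48% in these data, passing the limit was not always enough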;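 also: 100% = mean luminescence of untreated wells and 0% = no signal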); settings: H69AR lung tumor cells viability, ATP luminescence, 72 h; at 10 µM; stronger effect = lower value
[6] = MRP1 drug-resistance reversers in H69AR cells – cell-based, doxorubicin co-treatment, pilot screen (AID 601;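 active = viability loss from added drug above about 55%, and viability with drug at most 40%, in both replicates, limit read from the data, passing the limit was not always enough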); settings: CellTiter-Glo, 72 h, at 10 µM; for differential viability (reversal): stronger effect = higher value
[7] = yeast transport mutant growth inhibition pilot in 384-well plates, post-Golgi transport modulator project (AID 636; in the data active = inhibition above about 31%); settings: absorbance 615 nm, about 18 h, stronger effect = higher value
[8] = growth suppression of yeast trafficking mutant, preliminary HTS, modulators of trafficking downstream of Golgi apparatus project, 1536-format plate, OD 615 nm (AID 637; in the data active = inhibition above about 30%); settings: yeast transport mutant growth, absorbance 615 nm, 18 h; stronger effect = higher value
[9] = S. cerevisiae growth inhibition in permissive medium (OD615), pilot counter-assay for S. cerevisiae lifespan shortening project, permissive growth control (AID 705;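 active = growth inhibition above 25% in both replicates, a cutoff set 3 SD above the mean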); settings: OD615, 24 h, at 10 µM, stronger effect = higher value
[10] = S. cerevisiae growth inhibition in restrictive medium, OD615, pilot screen, restrictive growth control, yeast lifespan reduction project (AID 706;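 active = growth inhibition above a set limit, 3 SD over mean compound inhibition, in both replicates, cut at about 43% in these data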;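 also: modified DeaD lifespan yeast strain shifted to restrictive glucose medium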); settings: OD615, 48 h, at 10 µM, stronger effect = higher value
[11] = doxorubicin toxicity protection in MRP-1 cells – H69AR cells, CellTiter-Glo, duplicate, MRP-1 activator project, pilot screen (AID 807;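 active = viability increase at or above a cutoff of the median across tested compounds plus 3 SD, cut at about 8.5% in these data, passing the limit was not always enough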;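 also: compound pretreatment 18-22 h then 72 h combined with doxorubicin; 0% = doxorubicin alone and 100% = vehicle without doxorubicin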); settings: H69AR viability with doxorubicin, CellTiter-Glo luminescence; at 10 µM; stronger effect = higher value
[12] = viability of HCT116 without oncogenic beta-catenin – human colon tumor cells, pilot screen (AID 823;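 active = cell viability at or below a set limit in both duplicate runs, the limit being the all-compound median minus 4 SD, cut at about 23% in these data, passing the limit was not always enough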;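 also: 0% = wells killed by 20 µM Hyamine and 100% = untreated DMSO cell wells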); settings: HCT116 beta-catenin knockout viability, CellTiter-Glo, 60 h; at 10 µM; stronger effect = lower value
[13] = viability of PTEN-null HCT116 cells – cell-based, HCT116 clonal line, CellTiter-Glo, pilot screen (AID 824;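 active = viability at or below 27.92% in each of two runs, the all-compound median minus 4 SD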;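 also: 0% = 20 µM Hyamine control and 100% = vehicle cell control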); settings: HCT116 PTEN-deleted viability, 60 h, at 10 µM, stronger effect = lower value
[14] = RAM pathway blockade in budding yeast – dse1pr::URA3 reporter, 5-FOA selection, pilot screen (AID 869;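 active = inhibition over a set limit, the all-compound mean plus 3 SD, in both replicate runs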;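 also: 0% = DMSO wells with no growth and 100% = 10 µM 1-NA-PP1 with full growth; RAM network block rescues cells from 5-FOA so hits raise OD615 growth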); settings: S. cerevisiae dse1pr::URA3 5-FOA growth, OD615, 2 d; at 10 µM; stronger effect = higher value; strain carries analog-sensitive mutant Cbk1 kinase
[15] = RAM signaling pathway blockade in yeast – S. cerevisiae, Pdr1DBD-CYC8 efflux-inhibited sensitized strain, primary screen (AID 1298;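 active = RAM network inhibition above 8.4% in each of two replicates, 3 SD over the compound average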;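 also: 0% = DMSO untreated cells without growth and 100% = 10 µM 1-NA-PP1 full growth; higher means more yeast growth rescued from 5-FOA killing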); settings: S. cerevisiae cbk1-as DSE1-URA3 strain, 5-FOA growth OD615, 2 d; at 50 µM; stronger effect = higher value
[16] = H69AR cells + 2 uM doxorubicin, measured here: viability with 2 uM doxorubicin, stronger effect = lower value
[17] = H69AR cells, compound alone cytotoxicity

SMILES	viability [1]	Her2 level [2]	viability [3]	viability [4]	viability [5]	differential viability (reversal) ([6]; H69AR cells + 2 uM doxorubicin)	viability [6, 16]	viability [6, 17]	inhibition [7]	inhibition [8]	growth inhibition [9]	growth inhibition [10]	viability increase [11]	viability [12]	viability [13]	inhibition [14]	RAM network inhibition [15]
Cc1c(Cl)cccc1NC(=O)CCN1CCCCC1	100%	92% (inactive)	100% (inactive)	100% (inactive)	101% (inactive)	6% (inactive)	94.9%	101%	-2.8% (inactive)	0.16% (inactive)	-7.21% (inactive)	2.33% (inactive)	-1.01% (inactive)	100% (inactive)	96.4% (inactive)	0.655% (inactive)	4.96% (inactive)
CC(CCC(=O)Nc1nncs1)C(=O)O (stereo not given)	124%	110% (inactive)	124% (inactive)	101% (inactive)	85.9% (inactive)	-0.74% (inactive)	86.6%	85.9%	-3.2% (inactive)	8.33% (inactive)	-8.12% (inactive)	-5.29% (inactive)	0.04% (inactive)	108% (inactive)	95.9% (inactive)	0.135% (inactive)	-0.05% (inactive)
COc1cccc(NC(=O)C2CCCN(S(=O)(=O)c3cccc4cccnc34)C2)c1 (stereo not given)	106%	102% (inactive)	106% (inactive)	77.8% (inactive)	82.7% (inactive)	-6.64% (inactive)	89.3%	82.7%	-5.73% (inactive)	-5.5% (inactive)	-12.6% (inactive)	-6.68% (inactive)	-1.5% (inactive)	72.4% (inactive)	70.6% (inactive)	1.77% (inactive)	3.85% (inactive)
COc1ccccc1N1CCN(CC(O)c2ccc3cc[nH]c3c2)CC1 (stereo not given)	99%	112% (inactive)	99% (inactive)	95.6% (inactive)	88.8% (inactive)	11.4% (inactive)	77.4%	88.8%	-3.33% (inactive)	2.46% (inactive)	3.54% (inactive)	5.26% (inactive)	-4.68% (inactive)	60.7% (inactive)	61.7% (inactive)	1.87% (inactive)	1.54% (inactive)
CC1(C)Oc2ccc3ccc(=O)oc3c2C(N2CCCCC2)C1O (stereo not given)	103%	94% (inactive)	103% (inactive)	89.6% (inactive)	92.6% (inactive)	7.25% (inactive)	85.3%	92.6%	-0.52% (inactive)	-4.33% (inactive)	-4.78% (inactive)	-7.54% (inactive)	-2.43% (inactive)	101% (inactive)	98.2% (inactive)	1.49% (inactive)	2.29% (inactive)
CC(=O)c1cccc(NC(=O)CCOc2ccccc2)c1	96%	121% (inactive)	96% (inactive)	106% (inactive)	98.3% (inactive)	1.96% (inactive)	96.3%	98.3%	1.04% (inactive)	-12.8% (inactive)	5.62% (inactive)	4.36% (inactive)	-1.33% (inactive)	102% (inactive)	95% (inactive)	1.27% (inactive)	1.57% (inactive)
CC1CCc2nn(CC(=O)Nc3ccc(F)cc3F)cc2C1 (stereo not given)	108%	97.5% (inactive)	108% (inactive)	100% (inactive)	104% (inactive)	14.7% (inactive)	89.5%	104%	-0.93% (inactive)	-6.72% (inactive)	-2.97% (inactive)	-12.2% (inactive)	1.3% (inactive)	97.8% (inactive)	98.3% (inactive)	2.21% (inactive)	-0.77% (inactive)
c1ccc(-c2cn3cccnc3n2)cc1	118%	88.5% (inactive)	118% (inactive)	106% (inactive)	101% (inactive)	10.5% (inactive)	90.4%	101%	-6.45% (inactive)	-0.73% (inactive)	-10.6% (inactive)	-27% (inactive)	0.59% (inactive)	110% (inactive)	100% (inactive)	3.13% (inactive)	1.13% (inactive)
CCCCSc1nc2c(cnn2-c2ccc(F)cc2)c(=O)[nH]1	93.5%	92% (inactive)	93.5% (inactive)	96.2% (inactive)	74% (inactive)	-10.8% (inactive)	84.9%	74%	-0.93% (inactive)	0.5% (inactive)	-7.35% (inactive)	-3.62% (inactive)	-2.12% (inactive)	104% (inactive)	93.7% (inactive)	1.85% (inactive)	6.19% (inactive)
CC(C)(C)NC(=O)CSc1nnc(-c2ccccn2)n1-c1ccccc1	98.5%	126% (inactive)	98.5% (inactive)	105% (inactive)	91.9% (inactive)	0.06% (inactive)	91.9%	91.9%	-5.2% (inactive)	-3% (inactive)	-14% (inactive)	-6.57% (inactive)	-0.63% (inactive)	100% (inactive)	92.9% (inactive)	0.43% (inactive)	1.1% (inactive)
COc1cc(C(O)c2nc3ccccc3n2C)cc(OC)c1OC (stereo not given)	91.5%	100% (inactive)	91.5% (inactive)	99.8% (inactive)	103% (inactive)	9.33% (inactive)	93.2%	103%	1.95% (inactive)	-7.33% (inactive)	-7.22% (inactive)	-9.59% (inactive)	-0.62% (inactive)	94.1% (inactive)	93.3% (inactive)	1.35% (inactive)	0.78% (inactive)
O=C(Nc1nc(-c2ccccn2)cs1)C1CC1	93.5%	97.5% (inactive)	93.5% (inactive)	96.1% (inactive)	82% (inactive)	-19.5% (inactive)	101%	82%	1.07% (inactive)	-3.17% (inactive)	0.675% (inactive)	1.15% (inactive)	0.73% (inactive)	67.3% (inactive)	70.5% (inactive)	0.575% (inactive)	0.89% (inactive)
CC(C)(C)NC(=O)Cn1c(=O)oc2ccc(Cl)cc21	96%	104% (inactive)	96% (inactive)	96.5% (inactive)	92.9% (inactive)	28.8% (inactive)	64.1%	92.9%	-2.4% (inactive)	0.83% (inactive)	5.54% (inactive)	5.01% (inactive)	-4.63% (inactive)	106% (inactive)	100% (inactive)	0.38% (inactive)	7.56% (inactive)
CCOC(=O)c1c(C)n(C)c2c(C)cc(O)c(OC(C)=O)c12	93%	83.5% (inactive)	93% (inactive)	103% (inactive)	101% (inactive)	13.4% (inactive)	87.3%	101%	-3.9% (inactive)	0.5% (inactive)	-11.9% (inactive)	-6.75% (inactive)	-5.24% (inactive)	78.5% (inactive)	86.8% (inactive)	1.42% (inactive)	1.23% (inactive)
CCOC(=O)N1CCC(NC(=O)c2cc(C(=O)NC3CCCC3)ccc2CO)CC1	97.5%	104% (inactive)	97.5% (inactive)	97.4% (inactive)	92.8% (inactive)	5.52% (inactive)	87.3%	92.8%	-6.8% (inactive)	6% (inactive)	3.62% (inactive)	-3.18% (inactive)	-0.72% (inactive)	92.1% (inactive)	90.2% (inactive)	1.87% (inactive)	1.13% (inactive)
Fc1ccc(-c2nnc3ccc(N4CCCC4)nn23)cc1	80%	90.5% (inactive)	80% (inactive)	64.2% (inactive)	94.5% (inactive)	16.8% (inactive)	77.7%	94.5%	-0.27% (inactive)	8.52% (inactive)	11.7% (inactive)	32.5% (inactive)	-5.62% (inactive)	102% (inactive)	86.3% (inactive)	0.685% (inactive)	5.61% (inactive)
COC(=O)Cn1c(CN2CCN(c3ccccc3F)CC2)nc2c1c(=O)n(C)c(=O)n2C	104%	95% (inactive)	104% (inactive)	95.3% (inactive)	93.8% (inactive)	6.45% (inactive)	87.3%	93.8%	-3.73% (inactive)	3.33% (inactive)	-7.25% (inactive)	-1.94% (inactive)	0.3% (inactive)	97.4% (inactive)	90.1% (inactive)	2.47% (inactive)	6.25% (inactive)
COc1ccc(S(=O)(=O)N(CC(=O)N2CCN(c3ccccc3OC)CC2)c2ccccc2)cc1	74%	108% (inactive)	74% (inactive)	51.8% (inactive)	86.8% (inactive)	-8.61% (inactive)	95.4%	86.8%	-6.35% (inactive)	-2.3% (inactive)	-11.3% (inactive)	-11.3% (inactive)	5.84% (inactive)	67.2% (inactive)	72.3% (inactive)	0.87% (inactive)	2.02% (inactive)
Cc1ccc(C)c(C(=O)CC2(O)C(=O)N(C)c3ccccc32)c1 (stereo not given)	112%	113% (inactive)	112% (inactive)	105% (inactive)	92.2% (inactive)	10.1% (inactive)	82.1%	92.2%	-4.68% (inactive)	-1.5% (inactive)	-8.69% (inactive)	-12.9% (inactive)	-0.65% (inactive)	107% (inactive)	97.2% (inactive)	3.41% (inactive)	-0.11% (inactive)
CCOC(=O)c1cccc(NC2c3ccccc3C(=O)N2Cc2ccco2)c1 (stereo not given)	98.5%	98% (inactive)	98.5% (inactive)	76.2% (inactive)	82.1% (inactive)	-6.29% (inactive)	88.4%	82.1%	-3.6% (inactive)	-0.83% (inactive)	2.55% (inactive)	1.38% (inactive)	-5.15% (inactive)	64.7% (inactive)	74.6% (inactive)	2.4% (inactive)	8.31% (inactive)
